# Laboratory results published in PubChem BioAssay AID488899 (Broad Institute, 2010).
# Screen size: about 330,000 compounds; about 2,800 (0.85%) were called active. The list comes from a sample in which actives are over-represented; it also holds similar structures and randomly drawn compounds. Unmarked numbers belong to inactive results.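 The calls were made as follows: active = mean inhibition across replicates of 60% or more, whatever share of single replicates reaches that level; inconclusive = some that reach 60%, reason not given; inactive = mean inhibition across replicates below 60%.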
# Test: MITF transcriptional activity suppression – cell-based, SK-MEL-5, single point, luciferase, primary screen (AID 488899)
# Details: SK-MEL-5 TRPM1 promoter luciferase, 24 h; at 12.5 µM; stronger effect = higher value
row,Structure (SMILES),inhibition
1,C=CCNc1cnn(-c2ccc(C)cc2)c(=O)c1Cl,-110%
2,COc1cc(OC)cc(C(=O)N[C@H](C(=O)Nc2nc3ccccc3[nH]2)C(C)C)c1,71% (active)
3,Cc1ccccc1-n1nc(C)c2c1N=C1C(Cl)=CC(Cl)=CN1C2c1ccc(C(=O)O)cc1 (configuration not stated),5.65%
4,N#CC1(Nc2ccc(-c3ccc(Cl)cc3)cc2)CCCC1,-58.9%
5,O=C1c2ccccc2C(=O)N1CC1c2ccccc2CCN1S(=O)(=O)c1ccccc1 (configuration not stated),-6.02%
6,Cc1ccc(CNS(=O)(=O)CCNC(=O)c2ccccc2)cc1,-8.66%
7,CC(=O)NC(Cc1ccc(F)c(F)c1)C(=O)NC1CCN(C(=O)c2ccc(C)cc2)CC1 (configuration not stated),7.52%
8,CCOc1ncccc1C(=O)OCC(=O)c1c[nH]c2ccccc12,1.75%
9,Cc1ccc(SCC(=O)NC(=O)NCc2ccco2)c(C)c1,9.21%
10,Cc1c(NC(=O)CSc2cccc3cccnc23)c(=O)n(-c2ccccc2)n1C,35.6%
11,CCCCN(C(=O)c1ccc(OC(F)(F)F)cc1)c1c(N)n(CCC)c(=O)[nH]c1=O,-1.56%
12,CN(C)CCn1c2c(c(SCC(=O)Nc3ccccc3C(F)(F)F)nc1=O)CCCC2,1.54%
13,C/C(=N\NC(=O)c1ccoc1C)c1ccccc1O,-21.6%
14,CC(C)(C)n1nc(Cc2cccc3ccccc23)c(C#N)c1N,4.42%
15,CN1CCN(CCCNC(=O)c2ccc(/C=C3\Oc4ccccc4N(Cc4ccc(Cl)cc4)C3=O)cc2)CC1,96.1% (active)
16,CCC1CCCCN1C(=S)Nc1ccc(SC(F)F)cc1 (configuration not stated),-3.13%
17,N#Cc1nc(N)nc(N(c2ccccc2)c2ccccc2)n1,10.4%
18,CSc1ncc(Sc2ccccc2)c(C(=O)O)n1,5.79%
19,Cc1ccc(NC(=O)CN2CCCCC2)c2c1CC(C)(C)O2,-7.61%
20,CSc1ccccc1NC(=O)c1cnc2sc(C)cn2c1=O,-128%
21,O=[N+]([O-])c1cc2ccccc2nc1-c1ccccc1,-2.83%
22,CC(=O)N1CCc2ccc(N)cc21,6.31%

row,Structure (SMILES),inhibition
1,O=C(CCl)Nc1ccc(Sc2ccc(NC(=O)CCl)cc2)cc1,88.6% (active)
2,CCN(CC)c1ccc(/C=N/NC(=O)c2cnccn2)c(O)c1,25.3%
3,Cc1ccc(S(=O)(=O)C2C(=O)NC3(C)CC2c2ccccc2O3)cc1 (configuration not stated),4.13%
4,CCC(=O)Nc1nnc(S(=O)(=O)N2CCCc3ccccc32)s1,5.17%
5,CCCCCCCCn1c2c(c(=N)c3c1CCC3)CCCC2,77.2% (active)
6,CCOc1ccc(CNC(=O)C2CCCN(c3nnc(C)c4c(C)n(-c5ccccc5)nc34)C2)cc1 (configuration not stated),48.5%
7,COCCN1C(=O)C(=O)/C(=C(/O)c2ccc(S(=O)(=O)N3CCOCC3)cc2)C1c1ccc(O)c(OC)c1 (configuration not stated),-1.49%
8,O=C(CCc1ccccc1Cl)Nc1ccc(S(=O)(=O)Nc2nccs2)cc1,12.4%
9,COC(=O)Cc1nc2c(N)nc(N)nc2[nH]c1=O,3.9%
10,C/C(=N\NC(=O)c1ccccc1F)c1ccccn1,62.2% (active)
11,CCOC(=O)c1c(C)nc(-c2ccccc2)nc1NC(=O)C(C)C,-26.2%
12,CSc1nc(-c2ccccc2)nc(C(Cl)Cl)n1,87.8% (active)
13,CC(=NNC(=S)N1CCCCCC1)c1ccccn1,58.9%
14,COc1ccc(-n2nc3c(N4CCC(C(=O)NCc5ccccc5)CC4)nnc(C)c3c2C)cc1,40.6%
15,COc1ccc2oc(N)nc2c1,7.49%
16,COc1cc2c(cc1OC)C(C(C)C)=NC(C)(C)C2,2.2%
17,CCCc1nc2c(c(=O)c3ccccc3n2C)c(=O)n1C1CCCCCC1,73.5% (active)
18,Nc1nc(SCC(=O)N2CCN(S(=O)(=O)c3ccc(Cl)cc3)CC2)n[nH]1,-2.96%
19,CC(=O)N1CC[n+]2c(-c3ccc([N+](=O)[O-])cc3)csc21,-4.65%
20,CN(C)CC(O)COc1ccc(C(C)(C)c2ccc(OCC(O)CN(C)C)cc2)cc1 (configuration not stated),65.7% (active)
21,CN(/N=C/c1ccccc1)C(=S)c1ccccc1,1.77%
22,C=C(C)C(=O)O[C@H]1C/C(C)=C\C(=O)/C=C(\C)[C@H](O)[C@@H]2OC(=O)C(=C)[C@@H]21,85.9% (active)

row,Structure (SMILES),inhibition
1,CSc1nnc(NC(=O)c2nc(S(=O)(=O)Cc3ccc(C)cc3)ncc2Cl)s1,62.7% (active)
2,COc1ccc(S(=O)(=O)N2CCCC2CNC(=O)C(=O)NC2CC2)cc1 (configuration not stated),-5.39%
3,COc1ccc(NC(=O)N2CCCC2C(=O)NCc2ccccc2Cl)cc1 (configuration not stated),11.5%
4,O=C1CC[C@@H]2CC3(C[C@@H]4CCN1[C@H]24)Nc1cc([N+](=O)[O-])ccc1NC3=NC1CCCCC1 (some centres not stated),-4.61%
5,CCN(CC(=O)Nc1c(F)cccc1F)C(=O)Cc1cccs1,-11.1%
6,COc1cc(NC(=O)c2cncc(-c3ccc(C#N)cc3)c2)cc(C(=O)Nc2cccc(C(F)(F)F)c2)c1,71.3% (active)
7,CCOC(=O)C1=C(c2ccccc2)NC(=S)NC1c1ccc(Cl)cc1 (configuration not stated),-19%
8,Cc1csc(NC(=O)c2ccc(C)s2)n1,-57.3%
9,Cc1ccc(Cl)cc1N1CCN(C(=O)c2cccc3c(=O)c(C)c(-c4ccccc4)oc23)CC1,9.36%
10,CCc1nc(Nc2ccc(NC(C)=O)cc2)c2oc3ccccc3c2n1,5.96%
11,CC(C)c1cc(N=O)cc(C(C)C)c1O,-4.28%
12,NS(=O)(=O)c1ccc(CNC(=O)c2ccc(Cl)cc2[N+](=O)[O-])cc1,10.6%
13,CC(C)C[C@@H](NC(=O)[C@H]1CCCN1C(=O)Cc1ccccc1)C(N)=O,0.4%
14,O=c1[nH]c(NCCO)nnc1Cc1ccc(Cl)cc1,5.61%
15,Cc1cccc(-c2nc3ccc(C(=O)NCCN4CCN(C)CC4)cc3nc2-c2cccc(C)c2)c1,69.1% (active)
16,COCCn1c(=NC(=O)c2ccccc2[N+](=O)[O-])sc2cc(S(C)(=O)=O)ccc21,-52%
17,Oc1c(CN2CCCC2)cc(COCc2ccccc2)c2cccnc12,73.5% (active)
18,COc1cc(CC(=O)Nc2nc(-c3ccc(F)c(F)c3)cs2)cc(OC)c1OC,0.159%
19,CC(C)Cn1c(CCC(=O)O)ccc1-c1cccs1,7.94%
20,CC[C@]1(O)C[C@@H]2CN(CCc3c([nH]c4ccccc34)[C@@](C(=O)OC)(c3cc4c(cc3OC)N(C)[C@H]3[C@@](O)(C(=O)OC)[C@H](OC(C)=O)[C@]5(CC)C=CCN6CC[C@]43[C@@H]65)C2)C1,62.2% (active)
21,CCN(CC)CCNS(=O)(=O)c1ccc(/C=C/C(=O)O)cc1,14.7%
22,Clc1ccc2nc(-c3ccccc3)nc(C(Cl)Cl)c2c1,90.9% (active)

row,Structure (SMILES),inhibition
1,CC(C)(C)OC(=O)C[C@@H]1C/C=C\C[C@@H](CC(=O)N[C@H](CO)Cc2ccccc2)C(=O)NC[C@@H](c2ccccc2)OC1=O,1.12%
2,CN(C)/C=C(\C#N)C(=O)c1cccnc1Oc1ccc(F)cc1F,-3.39%
3,Cc1cc(=O)[nH]c2nnnn12,-4.79%
4,CCN1C(=O)N[C@@H](c2ccccc2)[C@H](C(C)=O)[C@H]1C,2.98%
5,C=CCNc1nnc(SCC(=O)N2CCCCC2)c2ccccc12,11.5%
6,CCN(CC(=O)Nc1ccc(OC)cc1)C(=O)CSCc1ccc(C)cc1,-0.141%
7,COc1ccc(-c2cc(=O)oc3cc(OC(C)C(=O)Nc4ccc(CN5CCOCC5)cc4)ccc23)cc1 (configuration not stated),-4.64%
8,CC(C)c1ccc(S(=O)(=O)N2CCN(C(=O)CN3C(=O)NC(C)(c4ccccc4)C3=O)CC2)cc1 (configuration not stated),-4.8%
9,CCOc1ccc(N(C)S(=O)(=O)c2cnc[nH]2)cc1,6.77%
10,COc1ccc(NC(=O)COC(=O)c2ccncc2)c(OC)c1,-6.34%
11,Cc1cc2oc3ccc(NCCC4CCCN4C)cc3c(=O)c2cc1C (configuration not stated),82.2% (active)
12,CC(=O)Nc1ccc(Nc2c3ccccc3nc3ccccc23)cc1,62.4% (active)
13,NC(=O)NC(CC(=O)NNC(=O)c1ccccn1)c1ccc(Cl)cc1 (configuration not stated),-12.2%
14,O=C(C[C@H]1C/C=C\C[C@@H](NC(=O)OCC2c3ccccc3-c3ccccc32)C(=O)O[C@@H](c2ccccc2)CNC1=O)N[C@H](CO)Cc1ccccc1,86.8% (active)
15,N/C(=N\OC(=O)Nc1ccccc1)c1ccno1,-14%
16,CCOc1ccc(CN2CCNC(=O)C2CC(=O)NCCCC2CCCC2)cc1 (configuration not stated),-18.3%
17,CSc1ccccc1NC(=O)C(C)N1C(=O)c2ccccc2S1(=O)=O (configuration not stated),0.029%
18,O=c1[nH]c2cccnc2n(CCNc2ncc(C(F)(F)F)cc2Cl)c1=O,-3.01%
19,O=c1ccn([C@@H]2O[C@H](CNS(=O)(=O)c3cc4ccccc4s3)[C@@H](O)[C@H]2O)c(=O)[nH]1,-0.592%
20,O=C(NNC(=O)c1ccc(-n2cncn2)c([N+](=O)[O-])c1)c1ccccc1,-1.1%
21,COc1ccc(CCNC(=O)c2cnc(Cl)c(Cl)c2)cc1,1.33%
